Inconclusive results are not listed. Where a call stands in place of a potency, no number is given. The source made the active and inactive calls. Calls follow the shape of the dose curve; as a rule, active = well fitted curve in the direction sought with a large enough effect; inconclusive = small, poorly fitted or top-dose-only effect, or another doubt; inactive = no such curve, though single readings can be large; an effect the other way counts as inactive or inconclusive.

The results in this text go back to PubChem BioAssay (NCATS).

One assay is described as follows: qHTS assay to identify small molecule inhibitors of chordoma cells - UCH-2 (AID 1259356). Also: potency is read from the fitted curve at half-maximal effect. As to conditions: UCH-2 chordoma viability, CellTiter-Glo ATP luminescence, 48 h; series mostly up to 46.1 µM. In general terms: In qHTS, concentration-response curves come from the screen itself.
Regarding `CC(C)[C@@]1(NC(=O)[C@@H]2C[C@@H]3c4cccc5[nH]cc(c45)C[C@H]3N(C)C2)O[C@@]2(O)[C@@H]3CCCN3C(=O)[C@H](Cc3ccccc3)N2C1=O`, the Potency entry was “inactive”.
As to `C=CCN(C1=NCCN1)c1c(Cl)cccc1Cl`, the Potency entry is “inactive”.
The same measure, in the same setting: to `CC(N)Cc1ccc(O)cc1` (configuration not stated) belongs “inactive”; to `C[N+]1([O-])[C@@H]2CC(OC(=O)[C@H](CO)c3ccccc3)C[C@H]1[C@@H]1O[C@@H]12` (some centres not stated), “inactive”; to `C[N+]1(C)[C@@H]2CC[C@H]1CC(OC(=O)c1c[nH]c3ccccc13)C2` (some centres not stated), “inactive”.
Regarding `O=C1C[C@@H]2OCC=C3CN4CC[C@]56c7ccccc7N1[C@H]5[C@H]2[C@H]3C[C@H]46` (tested in a mixture with another compound), the Potency entry was “inactive”.
Turning to `C[C@]12CC[C@H](O)C[C@H]1CC[C@@H]1[C@@H]2CC[C@]2(C)[C@@H](c3ccc(=O)oc3)C[C@H]3O[C@]132`, the Potency was 6.51 µM (active).
For the compound `F/C(COc1ccc2c(c1)[nH]c1ccccc12)=C1/CN2CCC1CC2`, the Potency result is “inactive”.
As for `[H+].[H+].[Hg+2].[O-]B([O-])[O-].[c-]1ccccc1`, the Potency is 13 µM (active).
Same read-out and setting: to `Oc1cccc[c]1[Hg][Cl]` belongs 13 µM (active); to `CC1CCC(C(C)C)C(OC(=O)c2ccccc2N)C1` (configuration not stated), “inactive”.
Same read-out and setting: to `COc1ccc2c3c1O[C@H]1[C@@H](O)C=C[C@H]4[C@@H](C2)NCC[C@@]341` belongs “inactive”; to `Cc1ccccc1-n1c(CF)nc2ccc(N)cc2c1=O`, “inactive”.
As for `CC(C)(O)[C@@H]1[C@H]2OC(=O)[C@@H]1[C@]1(O)C[C@H]3O[C@]34C(=O)O[C@H]2[C@]14C`, the Potency result was “inactive”.
Same read-out and setting: for `COCC(C)N(C(=O)CCl)c1c(C)csc1C` (configuration not stated) the value was “inactive”.
As for `CC(=O)OCC(=O)[C@H]1CC[C@H]2[C@@H]3CC[C@H]4C[C@H](O)CC[C@]4(C)[C@H]3C(=O)C[C@]12C`, the Potency result was “inactive”.
On to `C[C@@H](Cc1ccccc1)N(C)C`, for which the Potency result is “inactive”.
With `O=C(NC(=O)c1c(F)cccc1F)Nc1ccc(Cl)c(Oc2ncc(C(F)(F)F)cc2Cl)c1`, the Potency entry was “inactive”.
Same read-out and setting: to `CC(=O)O[C@H]1CC[C@H]2[C@@H]3CCC4=CC(=O)CCC4=C3C=C[C@]12C` belongs “inactive”; to `COC(=O)[C@@H]1[C@H]2CC[C@@H](C[C@H]1OC(=O)c1ccccc1)N2C`, “inactive”.
On to `O[C@H]1[C@H]2[C@H](O)CCCN2C[C@H]1O`, for which the Potency result was “inactive”.
Regarding `ClCC1CO1` (configuration not stated), the Potency entry is “inactive”.
As for `CCOC(=O)c1ccccc1C(=O)OCC`, the Potency entry was “inactive”.
Still for that read-out and setting: to `CN(C)CCCCCCN(C)C` (tested in a mixture with another compound) belongs “inactive”.

A further assay can be described thus: P-glycoprotein substrates identified in KB-3-1 adenocarcinoma cell line, qHTS therapeutic library screen (AID 1346986). Also: nearly all actives have a fitted effect of over 60% in size. As to conditions: KB-3-1 parental cells viability, CellTiter-Glo, 72 h; series mostly up to 44.5 µM. A digest of the protocol: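 Compounds were tested in dose-response against KB-3-1 and KB-8-5-11 cells at 37 degree C for 72 h, and viability was measured by luminescence. AC50 values came from curve fitting with class-based activity calls.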
`CCC1NC(=O)C2C(Cl)C(Cl)CN2C(=O)C(C(C)O)NC(=O)CC(c2ccccc2)NC(=O)C(CO)NC1=O` (configuration not stated): the Potency result is “inactive”.
As for `CCCN1CCO[C@H]2c3cc(O)ccc3OC[C@@H]21`, the Potency result was “inactive”.
With `C/C=C(\C)C(=O)OC1CC2C(CC=C3CC(OC4CC(OC)C(OC5CC(OC)C(OC6OC(C)C(OC7OC(CO)C(O)C(O)C7O)C(OC)C6O)C(C)O5)C(C)O4)CCC32C)C2(O)CCC(C(C)=O)C12C` (configuration not stated), the outcome is “inactive [at 9.29 µM]”.
As for `CC(C)(C)c1cc(C(C)(C)C)c2c(c1)C(O)(C(F)(F)F)C(=O)O2` (configuration not stated), the Potency entry is “inactive”.
In the case of `COc1cc(CCNCc2ccccc2O)c(OC)cc1C#N`, the Potency result is “inactive”.
`CCCCCCn1c(=O)c(C(=O)Nc2ccc(C(=O)OCCC)cc2)c(O)c2ccccc21`: the outcome is “inactive [at 9.29 µM]”.
With `Cn1ncnc1COc1nn2c(-c3c(F)cccc3F)nnc2cc1C1CCC1`, the Potency result was “inactive”.
On to `CC(N)Cc1c[nH]c2ccccc12` (configuration not stated), for which the Potency result was “inactive”.
As to `C[C@@H]1C(=O)O[C@H]2[C@H](O)[C@@]34[C@@H]5OC(=O)[C@@]3(O[C@@H]3OC(=O)[C@@H](O)[C@@]34[C@H](C(C)(C)C)[C@H]5O)[C@@]12O`, the Potency entry is “inactive”.
Still for that read-out and setting: for `CCCCCOc1cc2c(cc1-c1cc(/C=C/C(=O)O)ccc1O)C(C)(C)CCC2(C)C` the value was “inactive”; for `C=C(CO)C(=O)O[C@H]1C/C(C)=C/CC/C(CO)=C/[C@H]2OC(=O)C(=C)[C@H]12`, “inactive”.
Regarding `COc1c(C(C)C)cc2c(c1O)[C@@]1(C(=O)O)CCCC(C)(C)C1CC2` (some centres not stated), the Potency entry was “inactive”.
In the case of `O=C(O)c1ccnc2cc(C(OCCN3CCCCC3)c3ccccc3Cl)[nH]c12` (configuration not stated), the Potency entry was “inactive”.

A short description of a further assay: P-glycoprotein substrates identified in KB-8-5-11 adenocarcinoma cell line, qHTS therapeutic library screen (AID 1346987). Also: nearly all actives have a fitted effect of over 65% in size. Also: potency is read from the fitted curve at half-maximal effect. As to conditions: KB-8-5-11 (P-gp overexpressing) viability, CellTiter-Glo, 72 h; series mostly up to 44.5 µM. A digest of the protocol:
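KB-8-5-11: colchicine-selected sub-line of KB-3-1 over-expressing P-gp; assay medium lacked colchicine. 72 h drug exposure at 37 degree C, CellTiter-Glo.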
Turning to `CC(C)[C@@]1(NC(=O)[C@@H]2C[C@@H]3c4cccc5[nH]cc(c45)C[C@H]3N(C)C2)O[C@@]2(O)[C@@H]3CCCN3C(=O)[C@H](Cc3ccccc3)N2C1=O`, the Potency result was “inactive”.
In the case of `C=CCN(C1=NCCN1)c1c(Cl)cccc1Cl`, the Potency result was “inactive”.
Regarding `CC(N)Cc1ccc(O)cc1` (configuration not stated), the Potency result was “inactive”.
For `CCC1NC(=O)C2C(Cl)C(Cl)CN2C(=O)C(C(C)O)NC(=O)CC(c2ccccc2)NC(=O)C(CO)NC1=O` (configuration not stated), the Potency entry was “inactive”.
For `C[N+]1([O-])[C@@H]2CC(OC(=O)[C@H](CO)c3ccccc3)C[C@H]1[C@@H]1O[C@@H]12` (some centres not stated), the Potency entry was “inactive”.
In the case of `C[N+]1(C)[C@@H]2CC[C@H]1CC(OC(=O)c1c[nH]c3ccccc13)C2` (some centres not stated), the Potency result was “inactive”.
On to `CCCN1CCO[C@H]2c3cc(O)ccc3OC[C@@H]21`, for which the Potency result was “inactive”.
In the case of `C/C=C(\C)C(=O)OC1CC2C(CC=C3CC(OC4CC(OC)C(OC5CC(OC)C(OC6OC(C)C(OC7OC(CO)C(O)C(O)C7O)C(OC)C6O)C(C)O5)C(C)O4)CCC32C)C2(O)CCC(C(C)=O)C12C` (configuration not stated), the activity change, negative = cytotoxicity was 9.6% [at 9.29 µM] (inactive).
For `CC(C)(C)c1cc(C(C)(C)C)c2c(c1)C(O)(C(F)(F)F)C(=O)O2` (configuration not stated), the Potency entry is “inactive”.
With `O=C1C[C@@H]2OCC=C3CN4CC[C@]56c7ccccc7N1[C@H]5[C@H]2[C@H]3C[C@H]46` (tested in a mixture with another compound), the Potency entry is “inactive”.
On the same count and under the same terms, for `C[C@]12CC[C@H](O)C[C@H]1CC[C@@H]1[C@@H]2CC[C@]2(C)[C@@H](c3ccc(=O)oc3)C[C@H]3O[C@]132` the value was 1.84 µM (active).
Regarding `CCCCCCn1c(=O)c(C(=O)Nc2ccc(C(=O)OCCC)cc2)c(O)c2ccccc21`, the outcome is “inactive [at 9.29 µM]”.
For `F/C(COc1ccc2c(c1)[nH]c1ccccc12)=C1/CN2CCC1CC2`, the Potency entry is “inactive”.
For the compound `[H+].[H+].[Hg+2].[O-]B([O-])[O-].[c-]1ccccc1`, the Potency was 1.3 µM (active).
Take `Cn1ncnc1COc1nn2c(-c3c(F)cccc3F)nnc2cc1C1CCC1`: the Potency entry was “inactive”.
Turning to `Oc1cccc[c]1[Hg][Cl]`, the Potency is 5.17 µM (active).
Turning to `CC1CCC(C(C)C)C(OC(=O)c2ccccc2N)C1` (configuration not stated), the Potency result is “inactive”.
With `COc1ccc2c3c1O[C@H]1[C@@H](O)C=C[C@H]4[C@@H](C2)NCC[C@@]341`, the Potency result was “inactive”.
With `CC(N)Cc1c[nH]c2ccccc12` (configuration not stated), the Potency entry was “inactive”.
Consider `Cc1ccccc1-n1c(CF)nc2ccc(N)cc2c1=O`, for which the Potency result is “inactive”.
For `CC(C)(O)[C@@H]1[C@H]2OC(=O)[C@@H]1[C@]1(O)C[C@H]3O[C@]34C(=O)O[C@H]2[C@]14C`, the Potency entry is “inactive”.
The same measure, in the same setting: to `COCC(C)N(C(=O)CCl)c1c(C)csc1C` (configuration not stated) belongs “inactive”; to `CC(=O)OCC(=O)[C@H]1CC[C@H]2[C@@H]3CC[C@H]4C[C@H](O)CC[C@]4(C)[C@H]3C(=O)C[C@]12C`, “inactive”.
On to `C[C@@H]1C(=O)O[C@H]2[C@H](O)[C@@]34[C@@H]5OC(=O)[C@@]3(O[C@@H]3OC(=O)[C@@H](O)[C@@]34[C@H](C(C)(C)C)[C@H]5O)[C@@]12O`, for which the Potency entry is “inactive”.
Take `C[C@@H](Cc1ccccc1)N(C)C`: the Potency result is “inactive”.
Take `O=C(NC(=O)c1c(F)cccc1F)Nc1ccc(Cl)c(Oc2ncc(C(F)(F)F)cc2Cl)c1`: the Potency result is “inactive”.
As for `CC(=O)O[C@H]1CC[C@H]2[C@@H]3CCC4=CC(=O)CCC4=C3C=C[C@]12C`, the Potency was 7.31 µM (active).
Turning to `COC(=O)[C@@H]1[C@H]2CC[C@@H](C[C@H]1OC(=O)c1ccccc1)N2C`, the Potency result was “inactive”.
As to `C=C(CO)C(=O)O[C@H]1C/C(C)=C/CC/C(CO)=C/[C@H]2OC(=O)C(=C)[C@H]12`, the Potency result was “inactive”.
Consider `O[C@H]1[C@H]2[C@H](O)CCCN2C[C@H]1O`, for which the Potency result is “inactive”.
The same measure, in the same setting: for `COc1c(C(C)C)cc2c(c1O)[C@@]1(C(=O)O)CCCC(C)(C)C1CC2` (some centres not stated) the value was “inactive”.
For `ClCC1CO1` (configuration not stated), the Potency result is “inactive”.
Still for that read-out and setting: to `CCOC(=O)c1ccccc1C(=O)OCC` belongs “inactive”; to `CN(C)CCCCCCN(C)C` (tested in a mixture with another compound), “inactive”.
In the case of `O=C(O)c1ccnc2cc(C(OCCN3CCCCC3)c3ccccc3Cl)[nH]c12` (configuration not stated), the Potency entry is “inactive”.
